Screens deposited in PubChem by National Center for Advancing Translational Sciences (NCATS).
Shown are actives, neighbours in structure and some others; about 14% of the full set was active somewhere.
FBPA Giardia inh = blocks Giardia fructose-bisphosphate aldolase activity; Potency, µM (titrated, usually from 59.6 µM), without a hit: at the top dose activity, negative = inhibition, actives largely listed as inhibitors; A8B2U2; 0.71% of 290,000 active; AID 2451; purified Giardia FBPA; also: potency is read from the fitted curve at half-maximal effect; % is scaled to controls: 0 for no effect and ±100 for the full control effect; nearly all actives have a fitted effect of over 55% in size
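40 nM FBPA preincubated 10 min at RT with compound (up to 57.5 uM final), then substrate plus GAPDH/TPI/NAD/arsenate coupling and diaphorase/resazurin added. Fluorescence read after 20 min at RT, 525/598 nm.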
CHX counter = counter-screen for Shiga toxin inhibitors: cycloheximide protein synthesis inhibition. cell reporter, cycloheximide protein synthesis inhibition counterscreen. max response, %. 12% of 300,000 active; in the data active = max response mostly above about 13%, no sharp cut-off; inactive = mostly below about 14%; also: read at 38.3 µM for the half of the compounds with a filed dose; 0% is about no effect
NS1 inh = influenza NS1 inhibition; Potency, µM (top dose mostly 46.1 µM), for the others: at the highest dose activity, positive = more growth; AID 2326; 0.4% of 270,000 active; calls by dose curve; also: potency is read from the fitted curve at half-maximal effect; actives are rising curves; nearly all actives have a fitted effect of over 50% in size
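Read-out: OD600 growth recovery of NS1-expressing budding yeast. Cells grown overnight at 30C in -URA glucose medium, washed, resuspended and diluted 1:100 in 2% galactose assay medium, pH 6.0. Same strain lacking NS1 served as positive control.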
Shiga inhibitor = blocks Shiga toxin action in Vero cells | AID 2315 | inhibition, % at 38.7 µM | 9.2% of 290,000 active | Vero cells, Shiga toxin protein synthesis inhibition reporter; in the data active = inhibition mostly above about 28%, no sharp cut-off; inactive = mostly below about 43%; also: 0% is about no effect
LmPK inhibitor = LmPK (Leishmania mexicana) enzyme inhibition; Q27686; purified LmPK, Kinase-Glo ATP luminescence, 1 h; Potency, µM (top dose mostly 57.5 µM), for the others: top-dose activity change, negative = inhibition, actives largely listed as inhibitors; 0.37% of 290,000 active; AID 1721; also: potency is read from the fitted curve at half-maximal effect; % is scaled to controls: 0 for no effect and ±100 for the full control effect
Target sequence (Q27686 whole entry, looked up): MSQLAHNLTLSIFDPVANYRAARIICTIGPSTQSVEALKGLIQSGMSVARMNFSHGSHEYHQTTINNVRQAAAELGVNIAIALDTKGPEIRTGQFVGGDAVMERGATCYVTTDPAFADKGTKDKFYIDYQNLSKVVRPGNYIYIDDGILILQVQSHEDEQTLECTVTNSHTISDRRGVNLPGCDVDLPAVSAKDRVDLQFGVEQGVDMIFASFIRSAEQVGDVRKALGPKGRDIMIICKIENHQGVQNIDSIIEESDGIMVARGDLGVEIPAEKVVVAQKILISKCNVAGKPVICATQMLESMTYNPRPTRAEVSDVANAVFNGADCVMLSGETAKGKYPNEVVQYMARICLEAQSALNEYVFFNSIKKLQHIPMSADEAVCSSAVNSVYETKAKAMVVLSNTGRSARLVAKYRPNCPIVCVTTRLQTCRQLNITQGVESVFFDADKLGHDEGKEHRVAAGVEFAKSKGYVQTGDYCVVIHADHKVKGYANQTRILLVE
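Purified LmPK (0.1 nM) with 0.5 mM PEP and 0.1 mM ADP in imidazole buffer pH 7.2 with MgCl2/KCl, 1 h at room temperature. ATP formed was read by luciferase luminescence and normalized to no-enzyme and uninhibited controls.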
The depositor's hits bear a star; i = inactive; ? = inconclusive; . = no result shown; + = active, no number; ! = a repeat was not active; [ ] = remark or other dose. Unless noted, calls follow the shape of the dose curve; as a rule, active = well fitted curve in the direction sought with a large enough effect; inconclusive = small, poorly fitted or top-dose-only effect, or another doubt; inactive = no such curve, though single readings can be large; an effect the other way counts as inactive or inconclusive.

SMILES	FBPA Giardia inh	CHX counter	NS1 inh	Shiga inhibitor	LmPK inhibitor
Cc1ccc(NC(=O)c2ccco2)c(NC(=O)Cc2cccs2)c1	5.0%	1.0	-1.8%	12.4	-1.0%
COc1cccc(/C=N/NC(=S)Nc2cccc(C(=O)O)c2)c1O	16.6%	13.1	.	29.8	3.9%[11.5 µM]
CC(=O)Nc1ccn(C2CC3OCC(NC(=O)C(NC(=O)OC(C)(C)C)C(C)OCc4ccccc4)C3O2)c(=O)n1 (stereo unspecified)	3.7%	4.4	.	31.7	.
CC(=O)O[C@H]1C[C@H]2CC[C@@H]3[C@H]4C[C@@H]([N+]5(C)CCCCC5)[C@@H](OC(C)=O)[C@]4(C)CC[C@@H]3[C@@]2(C)C[C@@H]1[N+]1(C)CCCCC1	4.9%	.	.	.	.
Cc1nn(C(=O)c2cc3sccc3[nH]2)c(C)c1C	-0.2%	42.8*	-1.5%	92.0*	9.9%
COc1ccc(OC)c(N(CC(=O)NCCSCc2ccco2)S(=O)(=O)c2ccc(OC)c(OC)c2)c1	.	-3.4	-16.1%	-4.3	-0.8%
COc1cc(C(=O)NCc2nnc(SCC(=O)N3CCCCCC3)o2)cc(OC)c1OC	.	0.5	-1.2%	-14.3	-7.5%
CC(=O)Nc1ccc(C(=O)Nc2ccncc2)cc1	12.9%	0.3	-14.0%	-7.0	-2.1%
CC(=O)Nc1ccccc1C(=O)OCc1ccccc1F	3.2%	28.8*	-7.4%	61.2	-2.7%
COc1cc(/C=N/NC(=O)CN(Cc2ccco2)S(=O)(=O)c2ccccc2)ccc1O	-2.4%	17.7*	12.8%	-3.7	0.8%
CN(C)S(=O)(=O)c1ccc(-c2csc(-c3cccnc3)n2)cc1	-0.4%	19.4	-6.1%	20.6	-0.8%
O=C(CCC1CCCCC1)Nc1ccccc1O	0.5%	38.6*	-61.5%	106.7*	?
COc1ccccc1-c1nc(C(=O)NCC2CCCO2)cc2c1[nH]c1ccccc12 (stereo unspecified)	-14.1%	-0.7	-32.6%	6.6	-6.8%
Cc1cc(=O)oc2cc3c(cc12)CCCN3	-6.5%	18.7*	-2.8%	26.9	-3.7%
CC(=O)Nc1ccc(S(=O)(=O)c2ccc(N)cc2)cc1	11.1%	17.7*!	-0.3%	24.0*!	4.0%
COC(=O)c1ccc(CN2CCC(Oc3cccc(C(=O)N4CCOCC4)c3)CC2)cc1	.	11.0	-3.2%	0.8	-8.3%
Cc1c(-c2nc(N)nc(C3CC3)c2C)nc(N)nc1C1CC1	.	.	-5.9%	.	.
Cc1ccccc1NC(=O)CCc1c(C)nn(-c2ccc(N3CCCCC3)nn2)c1C	9.4%	16.6	-11.7%	0.8	3.8%
O=C(Nc1cc(Cl)cc(Cl)c1)c1cccc(OC(F)F)c1	-7.6%	14.9*	-146.4%	17.4	6.2%
O=C1c2ccccc2C(=O)N1Cc1nc(-c2ccccc2)no1	0.0%	-1.3	-7.7%	-2.9	0.4%
O=C(O)c1cc(-c2ccc(Br)s2)nc2ccccc12	-8.2%	17.1*	-0.2%	34.1*	-5.2%
CC(C)Cn1c(CCCNC(=O)c2ccco2)nc2ccccc21	.	-2.0	-6.1%	23.8	-3.6%
CCOC(=O)c1ccc(NC(=S)NNC(=O)C2(C)CC2(Cl)Cl)cc1 (stereo unspecified)	4.7%	15.2	-17.3%	+	4.4%
CCc1nnc(NC(=S)Nc2ccccc2)s1	?	45.3*	.	98.9*	-4.8%
COC(=O)C1=C(C)N(Cc2ccccc2)[C@]23O[C@](C(=O)OC)(C(=O)N2C1c1ccccc1)C1C(=O)N(C)C(=O)C13 (stereo partly specified)	2.4%[12.9 µM]	.	.	.	.
SMILES	FBPA Giardia inh	CHX counter	NS1 inh	Shiga inhibitor	LmPK inhibitor
CCOC(=O)c1ccc(NC(=O)CCNS(=O)(=O)c2cccs2)cc1	?	2.1	-15.5%	-1.0	-0.8%
CC(/C=N/NC(=O)Cn1nnc(N)n1)=C\c1ccc(C(C)C)cc1	-3.1%	24.3*	1.1%	76.9*	5.2%
O=C(Nc1cccc(NC(=O)c2ccc(-c3ccc(Br)cc3)o2)c1)c1ccco1	-1.5%	38.3*	21.8%	92.1*	5.7%
COc1ccc(Nc2cc(C)nc(N)n2)cc1	-3.7%	20.3*	-54.0%	36.6*	0.2%
O=C(Nc1ccc(F)cc1)C1CCC(CNc2c(N3CCCCC3)c(=O)c2=O)CC1 (stereo unspecified)	5.1%	-0.7	6.1%	-8.5	3.3%
COc1ccc(C2CC(c3ccc(Br)cc3)=NN2C(=S)Nc2ccccc2)cc1 (stereo unspecified)	-1.2%	21.4*	.	43.3*	1.1%
COc1ccc(CC(=O)Nc2cc3oc4ccccc4c3cc2OC)cc1	-4.3%	62.7*	12.6%	111.4*	1.4%
Cc1ccc(/C=N/c2sc3c(c2C(N)=O)CCCC3)o1	-12.8%	36.7*	.	59.8*	-6.0%
Cc1c(NC(=O)c2cc3ccccc3oc2=O)c(=O)n(-c2ccccc2)n1C	5.3%	42.4*	1.3%	86.0*	-1.3%
